Consider 27 compounds from PubChem BioAssay (NCATS).

The target in assay [1] is Estrogen receptor (Homo sapiens) (UniProt P03372). Description: qHTS assay for small molecule antagonists of estrogen receptor alpha signaling (AID 588513; active = well fitted curve in the direction sought with a large enough effect in the signal ratio, with a control signal flat, not every such curve was filed as active; the % refers to the signal ratio; also: potency is read from the fitted curve at half-maximal effect). Put shortly: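 Antagonist-mode qHTS in ER-alpha-UAS-bla HEK 293 cells: compound titration, 0.5nM estradiol for 18 h, CCF4 fluorescence, Hill-derived IC50.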
Estrogen receptor (Homo sapiens), sequence (P03372 whole entry, looked up): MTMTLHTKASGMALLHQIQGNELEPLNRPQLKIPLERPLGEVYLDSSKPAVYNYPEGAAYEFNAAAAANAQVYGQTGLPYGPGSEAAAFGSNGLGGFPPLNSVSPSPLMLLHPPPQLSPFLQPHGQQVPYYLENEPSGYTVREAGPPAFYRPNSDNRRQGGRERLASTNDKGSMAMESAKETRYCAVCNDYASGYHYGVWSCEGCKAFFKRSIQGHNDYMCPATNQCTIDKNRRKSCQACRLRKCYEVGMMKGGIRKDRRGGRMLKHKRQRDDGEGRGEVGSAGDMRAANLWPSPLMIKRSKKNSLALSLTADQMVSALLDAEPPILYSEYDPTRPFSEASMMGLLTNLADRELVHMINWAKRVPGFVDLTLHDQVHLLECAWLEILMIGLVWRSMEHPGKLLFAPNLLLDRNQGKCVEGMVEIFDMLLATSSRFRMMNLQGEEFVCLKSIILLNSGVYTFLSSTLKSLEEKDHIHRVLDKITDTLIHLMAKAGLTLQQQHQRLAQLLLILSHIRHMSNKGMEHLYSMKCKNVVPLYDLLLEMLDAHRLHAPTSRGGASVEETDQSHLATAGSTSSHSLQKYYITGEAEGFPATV
The target is the same in assay [2]. Description: qHTS assay for small molecule agonists of estrogen receptor alpha signaling (AID 588514).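 Also: 0% = vehicle only and 100% = reference agonist; nearly all actives have a fitted effect of over 70% in size.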 In a few lines:
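EC50 and efficacy came from Hill fits of beta-lactamase reporter signal (CCF4 dye, 2 h at room temperature) scaled between DMSO and 20 nM 17-beta-estradiol. Agonist mode: HEK293 ER-alpha-UAS-bla cells in charcoal/dextran-stripped serum medium, 18 h compound exposure at 37 C.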

For assay [3], the target named is Peroxisome proliferator-activated receptor delta (Homo sapiens) (UniProt Q03181). Nature of the assay: qHTS assay for small molecule antagonists of peroxisome proliferator-activated receptor delta signaling (AID 588535; active = well fitted inhibition curve with a large enough effect in the signal ratio, with a control signal flat, not every such curve was filed as active; the % refers to the signal ratio). In a few lines:
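Titrations were run on PPAR-delta-UAS-bla HEK293T cells in charcoal/dextran-stripped serum, incubated 18 h at 37 C. CCF4 fluorescence (460/530 nm) after 2 h RT; Hill equation yields IC50 and maximal response.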

The target in assay [4] is Glucocorticoid receptor (Homo sapiens) (UniProt P04150). Description: qHTS assay for small molecule antagonists of glucocorticoid receptor signaling (AID 588533; active = well fitted inhibition curve with a large enough effect in the signal ratio, with a control signal flat, not every such curve was filed as active; the % refers to the signal ratio;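 also: cells stimulated with 2 nM dexamethasone as agonist; % is scaled to controls: 0 for no effect and ±100 for the full control effect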). Put shortly:
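Antagonist-mode qHTS: compound titrations added to GRE-bla HeLa cells, then dexamethasone 2 nM final; 18 h, 37 C. CCF4 FRET fluorescence normalized to dexamethasone and DMSO; IC50 from Hill fit.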

Assay [5] in a line: qHTS assay for small molecule agonists of retinoid X receptor alpha signaling (AID 588544). As to conditions: HEK293T RXRa-UAS-bla, beta-lactamase reporter, 18 h; 530 nm emission.
The nature of assay [6]: qHTS assay for small molecule activators of the nuclear factor-kappa B (NF-kB) signaling pathway (AID 651749; active = well fitted activation curve with a large enough effect in the signal ratio; the % refers to the signal ratio; also: series mostly up to about 77 µM; % of control where 0% means no effect). As to conditions: NF-kB-bla ME-180 cells, beta-lactamase FRET ratio, 16 h; activation: stronger effect = higher value. In a few lines:
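Activation measured after 16 hr compound treatment at 37C, 5% CO2, of 2,000 ME-180 cells/well stably expressing an NF-kB response element–driven beta-lactamase reporter, via FRET-disruption fluorescence.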

A short description of assay [7]: qHTS assay for small molecule agonists of the antioxidant response element (ARE) signaling pathway (AID 651741; active = well fitted activation curve with a large enough effect in the signal ratio; the % refers to the signal ratio; also: % of control where 0% means no effect). Put shortly:
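Beta-lactamase reporter under ARE control in HepG2 cells, 2,000 per well, was induced by 16 h compound treatment at 37 C. Read-out was fluorescence from LiveBLAzer B/G FRET substrate after 2 h at room temperature.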

Assay [8] can be described thus: qHTS assay for small molecule activators of the human pregnane X receptor (PXR) signaling pathway (AID 720659; call rule not given here; also: 0% is about no effect).
Assay [9] concerns the target Androgen receptor (Homo sapiens) (UniProt P10275). Description: qHTS assay for small molecule agonists of androgen receptor signaling (AID 588515; active = well fitted curve in the direction sought with a large enough effect in the signal ratio, with a control signal flat; the % refers to the signal ratio; also: % is scaled to controls: 0 for no effect and ±100 for the full control effect). Particulars: AR-UAS-bla HEK293, beta-lactamase ratio, agonist 16 h; stronger effect = higher value. Put shortly: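 Stimulation of an AR-responsive β-lactamase reporter in GripTite HEK293 cells was measured after 16 h compound exposure at 37 °C, via CCF4 fluorescence after 2 h RT. EC50 from Hill fits, normalized to R1881 at 30 nM.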

Assay [10] shares this target. Description: qHTS assay for small molecule antagonists of androgen receptor signaling (AID 588516; active = well fitted curve in the direction sought with a large enough effect in the signal ratio, with a control signal flat, not every such curve was filed as active; the % refers to the signal ratio; also: % is scaled to controls: 0 for no effect and ±100 for the full control effect). In a few lines:
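Compounds tested in titration against 10 nM R1881 in AR-responsive bla reporter HEK 293 cells; CCF4 fluorescence (460/530 nm) after 16 h exposure gave IC50 and efficacy.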

Assay [11] deals with Bile acid receptor (Homo sapiens) (UniProt Q96RI1). Nature of the assay: qHTS assay for small molecule antagonists of farnesoid X receptor signaling (AID 588526). Also: potency is read from the fitted curve at half-maximal effect. Put shortly:
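Beta-lactamase reporter antagonist mode: HEK293T FXR-UAS-bla cells, titrated compound, CDCA stimulation, 16 h 37 C, CCF4 dye 2 h RT. Data normalized to CDCA 50 uM and DMSO; Hill-fit IC50.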

Assay [12] has the same target. Nature of the assay: qHTS assay for small molecule agonists of farnesoid X receptor signaling (AID 588527).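 Also: series mostly up to about 77 µM; 0% = vehicle basal and 100% = reference agonist.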 As to conditions: HEK293T FXR-UAS-bla, beta-lactamase ratio, 16 h; activation: stronger effect = higher value. Put shortly: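 FXR-UAS-bla HEK293T cells (10% dialyzed FBS) preincubated 5-7 h at 37 C, then compounds at up to 92 uM for 16 h at 37 C. CCF4 beta-lactamase read-out after 2 h RT. Normalized to chenodeoxycholic acid (100 uM) and DMSO; Hill fit gave EC50 and efficacy.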

“And” between values parts separate entries of the source, which are not always exact repeats. Equal entries are not always repeated. Records with an inconclusive call do not appear. The source made the active and inactive calls. Unless noted, calls follow the shape of the full dose curve.

Peroxisome proliferator-activated receptor delta (Homo sapiens), sequence (Q03181 whole entry, looked up): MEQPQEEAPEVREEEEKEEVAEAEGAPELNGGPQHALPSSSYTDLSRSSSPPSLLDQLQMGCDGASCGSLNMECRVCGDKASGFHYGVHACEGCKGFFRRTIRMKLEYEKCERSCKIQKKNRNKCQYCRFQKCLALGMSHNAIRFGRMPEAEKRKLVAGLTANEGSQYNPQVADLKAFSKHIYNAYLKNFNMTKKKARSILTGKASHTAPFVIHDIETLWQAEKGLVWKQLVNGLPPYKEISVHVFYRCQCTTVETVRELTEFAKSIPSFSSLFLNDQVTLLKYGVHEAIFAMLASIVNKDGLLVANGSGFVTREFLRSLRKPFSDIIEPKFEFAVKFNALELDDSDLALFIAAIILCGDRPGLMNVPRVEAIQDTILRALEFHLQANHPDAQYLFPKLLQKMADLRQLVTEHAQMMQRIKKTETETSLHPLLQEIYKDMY
Bile acid receptor (Homo sapiens), sequence (Q96RI1 whole entry, looked up): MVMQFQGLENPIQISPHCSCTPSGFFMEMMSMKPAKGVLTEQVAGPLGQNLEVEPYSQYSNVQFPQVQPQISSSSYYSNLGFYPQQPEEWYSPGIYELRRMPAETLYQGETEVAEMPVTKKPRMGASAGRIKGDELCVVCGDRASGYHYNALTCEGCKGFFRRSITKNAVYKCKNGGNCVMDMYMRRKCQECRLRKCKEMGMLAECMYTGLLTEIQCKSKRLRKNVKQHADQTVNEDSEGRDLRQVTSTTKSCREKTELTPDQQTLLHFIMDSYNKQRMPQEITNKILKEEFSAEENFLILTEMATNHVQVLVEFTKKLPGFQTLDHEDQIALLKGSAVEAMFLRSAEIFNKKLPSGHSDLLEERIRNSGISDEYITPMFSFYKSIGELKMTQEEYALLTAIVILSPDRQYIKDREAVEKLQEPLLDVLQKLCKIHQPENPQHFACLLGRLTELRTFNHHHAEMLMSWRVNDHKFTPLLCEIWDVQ
Glucocorticoid receptor (Homo sapiens), sequence (P04150 whole entry, looked up): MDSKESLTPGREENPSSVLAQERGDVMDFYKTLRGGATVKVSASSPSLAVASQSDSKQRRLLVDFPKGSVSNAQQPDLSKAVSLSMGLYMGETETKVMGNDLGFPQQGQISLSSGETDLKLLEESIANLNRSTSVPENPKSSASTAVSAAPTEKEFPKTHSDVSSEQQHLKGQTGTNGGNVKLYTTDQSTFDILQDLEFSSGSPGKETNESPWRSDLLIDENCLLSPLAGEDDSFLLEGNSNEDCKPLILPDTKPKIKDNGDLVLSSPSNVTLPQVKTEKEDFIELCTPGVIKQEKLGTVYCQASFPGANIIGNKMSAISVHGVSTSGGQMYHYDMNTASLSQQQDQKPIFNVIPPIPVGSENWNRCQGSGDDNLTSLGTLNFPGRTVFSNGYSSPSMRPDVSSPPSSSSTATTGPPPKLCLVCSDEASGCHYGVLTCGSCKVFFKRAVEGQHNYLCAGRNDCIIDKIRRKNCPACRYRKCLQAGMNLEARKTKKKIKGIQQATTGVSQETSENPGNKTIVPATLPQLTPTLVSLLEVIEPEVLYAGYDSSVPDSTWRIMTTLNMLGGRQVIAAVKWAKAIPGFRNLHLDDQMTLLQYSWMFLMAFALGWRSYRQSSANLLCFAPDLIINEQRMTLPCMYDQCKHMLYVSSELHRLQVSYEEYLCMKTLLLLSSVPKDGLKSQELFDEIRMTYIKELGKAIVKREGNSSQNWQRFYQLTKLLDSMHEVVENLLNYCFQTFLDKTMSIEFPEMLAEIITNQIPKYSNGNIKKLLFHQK
Androgen receptor (Homo sapiens), sequence (P10275 whole entry, looked up): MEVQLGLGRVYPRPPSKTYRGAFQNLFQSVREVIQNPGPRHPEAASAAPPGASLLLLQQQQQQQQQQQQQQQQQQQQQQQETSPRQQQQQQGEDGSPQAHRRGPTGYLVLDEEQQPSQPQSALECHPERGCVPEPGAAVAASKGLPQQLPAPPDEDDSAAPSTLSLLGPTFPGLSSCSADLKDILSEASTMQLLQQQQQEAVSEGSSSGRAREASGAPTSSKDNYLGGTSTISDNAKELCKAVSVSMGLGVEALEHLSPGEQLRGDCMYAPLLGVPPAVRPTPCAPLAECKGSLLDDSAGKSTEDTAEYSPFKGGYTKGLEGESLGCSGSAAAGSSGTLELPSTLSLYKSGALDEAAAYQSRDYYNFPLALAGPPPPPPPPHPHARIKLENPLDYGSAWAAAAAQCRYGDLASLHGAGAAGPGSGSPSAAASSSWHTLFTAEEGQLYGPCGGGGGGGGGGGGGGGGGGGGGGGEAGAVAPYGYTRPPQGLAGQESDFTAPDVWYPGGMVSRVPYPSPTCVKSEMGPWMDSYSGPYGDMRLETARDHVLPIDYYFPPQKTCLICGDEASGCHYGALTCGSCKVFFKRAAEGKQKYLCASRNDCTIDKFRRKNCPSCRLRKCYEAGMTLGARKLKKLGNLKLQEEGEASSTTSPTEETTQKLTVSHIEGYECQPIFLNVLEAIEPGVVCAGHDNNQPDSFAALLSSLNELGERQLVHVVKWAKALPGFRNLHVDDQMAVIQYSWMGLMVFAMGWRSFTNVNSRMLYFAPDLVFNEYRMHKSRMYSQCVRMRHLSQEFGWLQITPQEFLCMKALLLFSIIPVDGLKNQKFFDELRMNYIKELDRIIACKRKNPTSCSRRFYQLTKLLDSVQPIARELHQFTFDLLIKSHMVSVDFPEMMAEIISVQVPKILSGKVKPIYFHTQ

Take `CS(=O)(=O)c1cc(C(F)(F)F)ccc1C(=O)c1cnoc1C1CC1`: the Potency entry in assay [1], in [2] and in [3] was “inactive” in each case.

With `CC(C)(C)C(=O)[C@@H](Oc1ccc(Cl)cc1)n1cncn1`, the Potency entry in assay [1], in assay [2], in [4] and in assay [3] was “inactive” each time. Moreover, the max response in [5] was 9.03%. Further, in [6], the activation was -1.55% (inactive).

On to `CC(C)(C#N)N=NC(C)(C)C#N`, for which the Potency entry in assay [1], in [2], in [3] and in assay [7] was “inactive” in each case. Also, in assay [5], the max response was -3.46%. Besides, in assay [8], the compound was called inactive.

Turning to `Cc1cc(C)nc(NC(=O)NS(=O)(=O)c2ccccc2C(=O)OC2COC2)n1`, the Potency result in assay [1], in [10] and in [11] was “inactive” in each case. For the same compound, the values for the activation in assay [9], in assay [12] and in assay [6] were -3.69% (inactive), 1.23% (inactive) and 1.32% (inactive), respectively. Moreover, the max response in [5] is -3.21%. Further, in assay [8], the compound was called inactive.

Consider `CCOS(=O)(=O)OCC`, for which the Potency result in assay [1], in assay [2], in [4] and in [7] was “inactive” each time. In addition, the max response in assay [5] was -16.7%. In addition, the outcome in assay [8] was inactive.

For `OC(Cn1cncn1)(c1ccc(F)cc1)c1ccccc1F` (centres undefined), the Potency entry in assay [1] and in [2] was “inactive” each time. Besides, the activation in assay [6] is 0.295% (inactive). The result in [8] was inactive.

Turning to `CCOP(=O)(OCC)SCSP(=S)(OCC)OCC`, the Potency result in assay [2], in [10], in [11], in assay [4] and in [3] was “inactive” throughout. In addition, the results for the activation in assay [9], in [12] and in [6] were -6.59% (inactive), 10.4% (inactive) and 1.64% (inactive), respectively.

On to `O=C(O)C(F)(F)C(F)(F)C(F)(F)C(F)(F)C(F)(F)F`, for which the Potency result in assay [1], in [4] and in [7] was “inactive” each time. Also, the max response in assay [5] turned out to be 6.49%.

Turning to `CC(Oc1ccc(Cl)cc1Cl)C(=O)O` (centres undefined), the Potency result in [1] and in assay [4] was “inactive” each time. The figures for the activation in [12] and in assay [6] were -0.107% (inactive) and -1.28% (inactive), respectively. Further, in assay [5], the max response is 11.7%. Further, the compound was classed as inactive in assay [8].

For the compound `CCOP(=S)(OCC)Oc1cnc2ccccc2n1`, the Potency result in [1], in [11], in [4] and in [7] was “inactive” each time. Further, the activation in assay [12] was 1.65% (inactive).

Turning to `COP(=S)(OC)Oc1ccc([N+](=O)[O-])c(C)c1`, the Potency entry in assay [1], in assay [11] and in [4] was “inactive” throughout. Also, the activation in assay [12] is 2.17% (inactive). Besides, the max response in assay [5] was -4.53%.

For the compound `CCOP(N)(=O)Oc1ccc(SC)c(C)c1` (centres undefined), the Potency entry in assay [2], in assay [10], in [11], in assay [3] and in [7] was “inactive” throughout. Moreover, the results for the activation in [9], in [12] and in assay [6] were -2.98% (inactive), 3.26% (inactive) and 0.0027% (inactive), respectively. Besides, the max response in [5] was -16.6%.

On to `CCNP(=S)(OC)O/C(C)=C/C(=O)OC(C)C` (centres undefined), for which the Potency result in assay [1] was “inactive”. Also, the max response in assay [5] was -7.51%. Besides, the activation in assay [6] was 0.112% (inactive).

Turning to `CCOP(=S)(NC(C)C)Oc1ccccc1C(=O)OC(C)C` (centres undefined), the Potency result in [1], in [11], in assay [4] and in assay [7] was “inactive” in each case. Further, in assay [12], the activation was 8.84% (inactive).

`O=S(=O)(c1ccc(O)cc1)c1ccc(O)cc1`: the Potency result in assay [1], in [11] and in assay [4] was “inactive” each time. Besides, the activation was -2.06% (inactive) in assay [12] and -0.813% (inactive) in assay [6]. Also, the max response in [5] was -2.49%. The call in [8] was inactive.

Regarding `COC(=O)c1sccc1S(=O)(=O)NC(=O)Nc1nc(C)nc(OC)n1`, the Potency entry in [1], in assay [3] and in [7] was “inactive” each time. Also, in assay [5], the max response is -0.622%. For the same compound, in [6], the activation was -1.57% (inactive). Besides, in assay [8], the result was inactive.

Turning to `CC1(c2ccc(Oc3ccccc3)cc2)OC(=O)N(Nc2ccccc2)C1=O` (centres undefined), the Potency is 15.8 µM [inhibitor] (active) in assay [1] and 35.5 µM (active) in assay [11]. Moreover, in assay [12], the activation is 4.14% (inactive).

As for `O=Cc1cccc(Oc2ccccc2)c1`, the Potency entry in [1], in assay [4], in [3] and in assay [7] was “inactive” in each case. In assay [5], the max response is 6.44%. Further, in assay [6], the activation was -0.909% (inactive). Besides, in assay [8], the compound was called inactive.

Turning to `CC1(C)Cc2cccc(O)c2O1`, the Potency result in [1] and in assay [7] was “inactive” each time. Also, the compound was called inactive in assay [8].

With `COP(=S)(OC)Oc1c(Cl)cc(C)cc1Cl`, the Potency entry in assay [1] and in assay [3] was “inactive” throughout. Also, in assay [5], the max response came out at 0.267%.

Take `CC(C)CCCCCCOC(=O)c1ccccc1C(=O)OCCCCCCC(C)C`: the Potency entry in [2], in [10], in assay [11], in [4], in assay [3] and in assay [7] was “inactive” throughout. The activation in assay [9] was 13.4% (inactive); in assay [12], 0.284% (inactive); in assay [6], 2.38% (inactive). For the same compound, the max response in [5] was -16.4%. For the same compound, the outcome in assay [8] was inactive.

In the case of `O=P(O)(O)CN(CP(=O)(O)O)CP(=O)(O)O`, the Potency entry in assay [1], in assay [4] and in assay [3] was “inactive” throughout. In [6], the activation is 0.3% (inactive). Besides, in assay [8], the compound was classed as inactive.

With `CNC(=S)S`, the Potency entry in [1], in [4] and in [3] was “inactive” throughout. Besides, the max response in [5] is -26.8%. Besides, the activation in assay [6] was -2.14% (inactive). Further, the call in assay [8] was inactive.

With `Clc1ccc([C@@]2(Cn3cncn3)C[C@@H](Br)CO2)c(Cl)c1`, the Potency result in assay [1], in [11] and in assay [3] was “inactive” each time. Also, the activation in [12] was 3.84% (inactive); in [6], -2.08% (inactive).

As for `CC(=O)[C@H]1[C@H](C#N)C[C@H]2[C@@H]3CC=C4C[C@@H](O)CC[C@]4(C)[C@H]3CC[C@@]21C`, the Potency result in assay [1] is “inactive”. Moreover, in assay [12], the activation was -2.16% (inactive) and -0.929% (inactive).

For `CN(C)P(=O)(N(C)C)N(C)C`, the Potency entry in [1], in [11], in [3] and in assay [7] was “inactive” in each case. In addition, in assay [12], the activation is 3.22% (inactive). Also, the max response in [5] is -16.8%. Also, in [8], the result was inactive.

With `CCC(C)n1c(=O)[nH]c(C)c(Br)c1=O` (centres undefined), the Potency result in assay [1] and in assay [11] was “inactive” each time. Further, the activation in assay [12] is 2.99% (inactive); in assay [6], 0.0195% (inactive). Moreover, in assay [5], the max response came out at 0.805%. The outcome in [8] was inactive.
